Assay outcomes as filed in PubChem.
Vaccinia Venus: qHTS for Stage-Specific Inhibitors of Vaccinia Orthopoxvirus: Venus Reporter Primary qHTS. Vaccinia virus Venus reporter expression, fluorescence. Potency, µM (top dose mostly 36.5 µM), for the others: at the top dose activity change, negative = inhibition, actives largely listed as inhibitors. 0.46% of 330,000 active. AID 720580, 2013; calls by dose curve; tested in A549 cells; note: potency is the fitted concentration of half-maximal effect; % is set by controls: 0 for no effect and ±100 for the full control effect; nearly all actives have a fitted effect of over 30% in size
MARV entry inh: qHTS for inhibitors of binding or entry into cells for Marburg Virus; Marburg virus pseudotyped entry inhibition, cell reporter; Potency, µM (doses to about 37.8 µM), for inactives: at the top dose activity change, negative = inhibition, hits mostly inhibitors; 1.8% of 300,000 active; calls by dose curve; tested in HEK293 cells; note: potency is the fitted concentration of half-maximal effect; % is set by controls: 0 for no effect and ±100 for the full control effect
LASV entry inh: qHTS for Inhibitors of binding or entry into cells for Lassa Virus | Lassa virus pseudotype entry inhibition, cell reporter | Potency, µM (titrated, usually from 37.9 µM), inactives show at the top dose activity change, negative = inhibition, hits mostly inhibitors | 1.2% of 300,000 active | AID 540256, 2011; calls by dose curve; tested in HEK293 cells; note: potency is the fitted concentration of half-maximal effect; % is set by controls: 0 for no effect and ±100 for the full control effect; nearly all actives have a fitted effect of over 50% in size
HCV inh: qHTS Assay for Inhibitors of Hepatitis C Virus (HCV); Huh7.5.1 HCVcc-Cre infection, luciferase reporter, 44 h; Potency, µM (top dose mostly 41.8 µM), inactives show at the highest dose activity change, negative = inhibition, most hits filed as inhibitors; 3.4% of 340,000 active; note: potency is the fitted concentration of half-maximal effect; % is set by controls: 0 for no effect and ±100 for the full control effect
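Seed cells (1,000/well) for 4 h; treat with compound and infect with HCVcc-Cre, moi about 0.5. Incubate 44 h, then detect luciferase activity.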
HCMV inh: qHTS Assay for inhibitors of the human cytomegalovirus (HCMV); 4.5% of 410,000 active; HFF cells, HCMV-luciferase reporter, 72 h; stronger effect = lower value; activity change, negative = inhibition, % at 57.5 µM; in the data active = activity change below about -60%; inconclusive = no clear call, values can overlap the other calls; inactive = above about -39%; note: % is set by controls: 0 for no effect and ±100 for the full control effect
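Two compound doses tested in HFFs infected with HCMV-luciferase, MOI 1 PFU/cell, 72 h at 37C. Lysate luminescence read with OneGlo; data normalized against buffer-only and 10uM Salinomycin inhibitor controls.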
Vaccinia mCherry: qHTS for Stage-Specific Inhibitors of Vaccinia Orthopoxvirus: mCherry Reporter Primary qHTS. Vaccinia virus mCherry reporter infection, fluorescence. Potency, µM (titrated, usually from 36.5 µM), inactives show top-dose activity change, negative = inhibition, actives largely listed as inhibitors. 0.63% of 310,000 active. AID 720579, 2013; calls by dose curve; tested in A549 cells; note: potency is the fitted concentration of half-maximal effect; % is set by controls: 0 for no effect and ±100 for the full control effect; nearly all actives have a fitted effect of over 35% in size
HeLa G2M arrest: Cell cycle validation with wells to cells screening paradigm; shares compounds with MARV entry inh; 60% of 25 active; HeLa cell cycle G2/M arrest, Hoechst DNA content imaging; Potency, µM, hits mostly inhibitors
WI-38 tox: High Content Assay for Compounds that inhibit the Assembly of the Perinucleolar Compartment: WI-38 Cytotoxicity | Potency, µM (titrated, usually from 46.1 µM), without a hit: at the top dose activity change, negative = cytotoxicity, hits mostly inhibitors | shares compounds with MARV entry inh | 120 tested, under 10 active | AID 2729, 2010 | WI-38 normal lung fibroblasts, ATPLite luminescence ATP viability, 24 h
PNC inh conf: High Content Assay for Compounds that inhibit the Assembly of the Perinucleolar Compartment: Confirmation of PNC Inhibition. shares compounds with MARV entry inh. 50% of 120 active. PC3M PTB-GFP, PNC prevalence imaging, 16 h. Potency, µM (titrated, usually from 46.1 µM), inactives show at the highest dose activity, negative = PNC inhibition, hits mostly inhibitors
PC3M casp3-7: High Content Assay for Compounds that inhibit the Assembly of the Perinucleolar Compartment: PC3M Caspase 3/7 Activation; shares compounds with MARV entry inh; PC3M-GFP caspase 3/7 activation, luminescence, 24 h; activity change, positive = activation, % at 46.1 µM; 120 tested, under 10 active; AID 2731, 2010
Numbers without * were called inactive; i = inactive; ? = inconclusive; · = not tested or not shown; [ ] = dose if it differs, or a comment. An excerpt weighted towards active compounds, which were near 7.8% of everything screened. Unless noted, calls come from the whole dose curve; as a rule, active = well fitted curve in the direction sought with a large enough effect; inconclusive = small, poorly fitted or top-dose-only effect, or another doubt; inactive = no such curve, though single readings can be large; an effect the other way counts as inactive or inconclusive.

SMILES	Vaccinia Venus	MARV entry inh	LASV entry inh	HCV inh	HCMV inh	Vaccinia mCherry	WI-38 tox	PNC inh conf	PC3M casp3-7	others
COC(=O)C1CCN(C(=O)COC(=O)c2ccc(=O)n(Cc3ccccc3)n2)CC1	2%	17%	-19%	9%	5	-11%	·	·	·
C=CCN=c1scc(-c2ccccc2)n1/N=C/c1ccccn1	13%	2.8µM*	?	14µM*	-99*	2.2µM*	?	2µM*	-15
CCOc1ccc(CN(C)CC(=O)Nc2cc(OC)c([N+](=O)[O-])cc2C)cc1	0%	8%	0%	-23%	11	-9%	-22%	-20%	-8
COc1ccc(C(=O)CSc2nc(C)cc(=O)[nH]2)cc1	-10%	22%	-2%	19%	3	-8%	·	·	·
Cc1ccc(C(C)C)c(OCc2ccc(C(=O)N/N=C/c3ccc(O)cc3O)cc2)c1	?	6.3µM*	?	3.2µM*	-97*	1.6µM*	-7%	?	-2
COc1ccc(NC(=O)c2oc3ccc4c(c3c2C)C(=O)CC(C)(C)O4)cc1OC	-5%	·	-22%[46.1 µM]	·	69	-18%	·	·	·
COc1ccc(CNC(=O)Cn2c(SCC(=O)Nc3ccc(OC)cc3)nc3ccccc32)cc1	-7%	·	-15%[46.1 µM]	·	-18	i	·	·	·
CCc1cc2c(=O)c(-c3nc4ccccc4[nH]3)coc2c(CN2CCCCC2C)c1O (stereo not drawn)	-3%[7.34 µM]	·	·	?	-23	-16%[7.34 µM]	·	·	·
CCC(C)C(=O)Nc1ccc(S(=O)(=O)Nc2nccs2)cc1 (stereo not drawn)	·	·	·	-17%	12	·	·	·	·
COc1cc([C@@H]2c3cc4c(cc3[C@H](O)C3COC(=O)[C@@H]32)OCO4)cc(OC)c1OC (stereo partly drawn)	·	?	?	·	·	·	·	·	·	HeLa G2M arrest=0.022*
CCOC(=O)Cn1c(-c2nonc2NC(=O)c2ccccc2F)nc2ccccc21	10%	0.28µM*	0.28µM*	?	-98*	10µM*	?	4.5µM*	1
COCC(=O)Nc1cc(C(=O)N2CCCCC2c2nccn2C)cc2nc(-c3ccccc3)n(C)c12 (stereo not drawn)	-24%	·	·	·	·	-25%	·	·	·
COc1ccc(Nc2cc3c(cn2)cc(-c2cnn(C)c2)n3Cc2ccccc2)cc1OC	·	·	·	·	-8	·	·	·	·
CCN=c1scc(-c2ccccc2)n1/N=C/c1ccccn1	5%	?	1.5µM*	?	·	5.6µM*	16µM*	4µM*	-24
Cc1cc(C(=O)N/N=C/c2cc(Br)cc(Br)c2OC(=O)c2ccccc2)n[nH]1	·	-10%	?	1%	·	·	-12%	?	4
COc1ccc(N2CC(O)=C(c3nc(-c4ccccc4)cs3)C2=N)cc1	-6%	·	·	-13%	-26	-6%	·	·	·
COc1ccc(C(=O)Nc2nc3c(s2)CCCC3)cc1S(=O)(=O)N1CCCc2ccccc21	2%	?	?	?	-66*	11µM*	26%	5µM*	-2
O=C(c1cccs1)N(Cc1ccco1)c1ccc(O)cc1	-14%	·	·	·	·	2%	·	·	·
CCn1c(SCC(=O)N2c3ccccc3Sc3ccccc32)nc2c1c(=O)n(C)c(=O)n2C	·	?	?	?	-9	·	·	·	·
Cc1cc(=O)c2ccc(Cl)cc2[nH]1	-5%	2%	-13%	2%[8.37 µM]	-12	-3%	·	·	·
COc1ccc(Nc2ncnc3ccc(Br)cc23)cc1OC	-21%	?	-15%	?	·	?	·	·	·
Cc1cc(C)cc(N(CCC(=O)O)S(=O)(=O)c2ccc(Cl)cc2)c1	-5%	-5%	7%	3%	-69*	-12%	·	·	·
CC(=O)c1ccccc1-c1ccc2c(c1)CC(CNC(=O)c1ccnc(Cl)c1)O2 (stereo not drawn)	?	·	·	·	·	-15%	·	·	·
CN(C)CCNc1oc(-c2ccc(COc3ccc(Cl)cc3)o2)nc1C#N	-14%	?	11%[46.1 µM]	·	-32	-13%	·	·	·
COc1ccc(-c2cc(OC(=O)c3ccc(Cl)cc3)c3c(C)oc(C)c3c(=O)c2)cc1	23%	-15%[46.1 µM]	?	·	20	5%	·	·	·
SMILES	Vaccinia Venus	MARV entry inh	LASV entry inh	HCV inh	HCMV inh	Vaccinia mCherry	WI-38 tox	PNC inh conf	PC3M casp3-7	others
COc1cc(NC(=S)NC(=O)c2ccc(C(C)(C)C)cc2)ccc1NC(=O)c1cccs1	8%	?	1µM*	?	-97*	?	-10%	4µM*	1
O=C(/C=C/c1c(F)cccc1Cl)Nc1ncccn1	-5%	-4%	16%	4%	21	-21%	·	·	·
Cn1c(C(=O)NCc2ccccc2)cc2oc3ccccc3c21	-7%	2.6µM*	?	?	-89*	5µM*	·	·	·
CCC(=O)C1=C(c2ccccc2)N(C(=O)CC)n2c(nnc2-c2ccccc2)S1	-7%	·	-11%[46.1 µM]	·	-20	-13%	·	·	·
Nc1cccc2nc3ccccc3cc12	?	·	·	8%	·	-17%	-17%	?	?
CC(=O)N(Cc1cc(=O)[nH]c2ccccc12)c1ccccc1C	-7%	?	?	14%	-2	-9%	·	·	·
CN(Cc1ccccc1)C(=O)c1cc2c(s1)-c1ccc(Cl)cc1SC2	-13%	?	?	·	15	34%	·	·	·
CCN(Cc1ccccc1)S(=O)(=O)c1cc(C(=O)OC)n(C)c1	·	·	·	-6%	-14	·	·	·	·
O=c1/c(=C/c2ccc(O)cc2)sc2n1CCCN=2	-23%	6%	?	5%	-18	·	·	·	·
CN(C)c1nc(OCCNC(=O)COc2ccccc2Cl)nc(N(C)C)n1	·	-13%	-18%	?	-4	·	2%	?	-4
Cc1cc(SCC(=O)c2cc(C)n(C)c2C)nc2ccccc12	-4%	?	?	-22%	-21	-13%	-11%	?	5
CCOc1c(Br)cc(C2C=C(C(=O)O)Nc3ncnn32)cc1OC (stereo not drawn)	7%	?	17%[46.1 µM]	·	?	-2%	·	·	·
